NALP1 inh: NALP1 inflammasome inhibitors in reconstituted yeast, colorimetric, S. cerevisiae, triplicate retest; S. cerevisiae NALP1/ASC/caspase-1 growth, X-gal OD620, 72 h; inhibition, % at 10 µM; 280,000 tested, 0.61% active; AID 2071, 2009; in the data active means inhibition mostly above about 24%, no sharp cut-off; inactive means mostly below about 32%
Rce1 inhib: yeast Rce1p protease inhibitors, primary screen, biochemical, fluorescence, cell-free homogeneous. AID 2563, 2010. yeast membranes, quenched prenylated peptide cleavage fluorescence. CAAX prenyl protease 2 (Saccharomyces cerevisiae (strain ATCC 204508 / S288c)), Q03530. 290,000 tested, 0.27% active. calls only;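 active means fall in fluorescence gain of 50% or more versus controls, with final raw signal at or below 3038400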;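 further: plate controls were neutral control wells for no effect and wells lacking membranes for full effect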
PERK inhibitor: block of dimerizer-induced PERK translation repression, primary screen, PERK inhibitor project, CHO PERK-DD cells, SEAP luminescence, HTS | 220,000 tested, 0.17% active | CHO PERK-DD fusion, SEAP luminescence translation reporter | inhibition, % at 5.6 µM;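 active means inhibition above the mean inhibition of all tested compounds plus 3 SD, set separately per screening campaign, cut at about 2.9% in these data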;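 further: PERK kinase domain activated by AP20187 dimerizer at 100 nM; 0% = DMSO with dimerizer and 100% = rapamycin at 8.4 µM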
Target sequence (Q9NZJ5 whole entry, looked up, the tested form may be a part): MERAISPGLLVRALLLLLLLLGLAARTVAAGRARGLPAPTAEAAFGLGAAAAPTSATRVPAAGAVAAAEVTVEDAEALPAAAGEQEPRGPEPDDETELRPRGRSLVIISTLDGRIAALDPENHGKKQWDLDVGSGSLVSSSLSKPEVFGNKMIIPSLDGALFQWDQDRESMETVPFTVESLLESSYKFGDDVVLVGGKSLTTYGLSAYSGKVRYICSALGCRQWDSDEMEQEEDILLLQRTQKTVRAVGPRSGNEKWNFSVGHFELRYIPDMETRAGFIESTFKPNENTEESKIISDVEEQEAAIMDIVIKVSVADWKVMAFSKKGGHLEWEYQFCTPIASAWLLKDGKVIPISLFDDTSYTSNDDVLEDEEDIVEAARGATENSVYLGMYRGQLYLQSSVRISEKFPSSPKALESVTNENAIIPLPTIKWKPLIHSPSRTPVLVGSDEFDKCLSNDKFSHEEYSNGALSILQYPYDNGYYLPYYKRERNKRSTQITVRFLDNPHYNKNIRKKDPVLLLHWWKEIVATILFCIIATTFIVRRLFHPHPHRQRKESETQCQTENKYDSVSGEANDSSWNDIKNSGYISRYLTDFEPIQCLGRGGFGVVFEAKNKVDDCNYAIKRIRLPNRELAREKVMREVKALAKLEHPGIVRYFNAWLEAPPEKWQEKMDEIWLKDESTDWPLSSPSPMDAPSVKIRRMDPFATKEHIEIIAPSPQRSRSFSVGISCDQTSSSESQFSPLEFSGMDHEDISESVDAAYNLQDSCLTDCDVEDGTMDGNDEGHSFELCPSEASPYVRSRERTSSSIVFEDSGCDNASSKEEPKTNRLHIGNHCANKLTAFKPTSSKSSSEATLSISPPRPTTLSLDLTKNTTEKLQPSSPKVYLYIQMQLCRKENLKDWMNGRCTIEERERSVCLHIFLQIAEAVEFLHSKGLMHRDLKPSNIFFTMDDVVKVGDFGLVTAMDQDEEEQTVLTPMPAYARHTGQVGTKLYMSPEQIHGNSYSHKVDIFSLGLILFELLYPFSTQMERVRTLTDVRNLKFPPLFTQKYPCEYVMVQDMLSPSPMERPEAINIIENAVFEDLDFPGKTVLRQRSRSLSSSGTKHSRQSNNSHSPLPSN
Yeast superoxide: reduction of superoxide in aged yeast, primary screen, HTS | S. cerevisiae aged cells, superoxide DHE fluorescence; active compounds read low | superoxide response (% of plate mean), % at 10 µM | 330,000 tested, 0.18% active | AID 2690, 2010;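 active means superoxide response under a set limit, about three screen SD below normal, cut at about 65% in these data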;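 further: yeast aged for seven days with compound at 30 °C before DHE staining; 100% = average MFI of all compound-treated wells on the plate with controls excluded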
V-ATPase pHluor: regulators of yeast V-ATPase proton pumping, primary screen, pHLuorin cytosolic pH fluorescence; 350,000 tested, 0.37% active; S. cerevisiae; response, % at 10 µM; AID 504577, 2011; in the data active means response mostly above about 7.3%, no sharp cut-off; inactive means mostly below about 5.4%; further: actives read high
NLRP3 yeast inh: NALP3 inflammasome inhibitors in reconstituted yeast, primary screen, luminescence, uHTS. AID 2825, 2010. 330,000 tested, 0.39% active. inhibition, % at 10 µM. Yeast reconstituted NLRP3/ASC/caspase-1, beta-gal luminescence, 24 h;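 active means inhibition of 50% or more; inactive means inhibition below 50%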;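 further: plate controls were induced DMSO wells for no effect and uninduced yeast grown without galactose for full effect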
NALP3 confirm: NALP3 inhibitors retested in yeast, confirmation, luminescence, single concentration | shares compounds with NLRP3 yeast inh | yeast expressing human NALP3 | inhibition, % at 10 µM | 1,300 tested, 81% active | AID 435006, 2010; in the data active means inhibition above about 48%
Casp1 ASC ctr: CASP1-PYCARD signaling inhibition in yeast, confirmatory test, counterassay for NLRP3 inhibitor program, one-dose | yeast expressing Caspase-1-ASC, luminescence counter screen | shares compounds with NLRP3 yeast inh | 1,000 tested, 66% active | inhibition, % at 10 µM
NALP3 yeast rt: NALP3 inhibitors in yeast, repeat test, confirmation, luminescence, single concentration, retest; shares compounds with NLRP3 yeast inh; yeast expressing human NALP3, luminescence read-out; inhibition, % at 10 µM; 1,000 tested, 53% active
* marks the source's active call; other numbers are inactive results; i = inactive; nt = no result given; + = active, no number. Rows were chosen to be rich in hits. Some 1.6% of all compounds tested hit in one or more screens of this group. Unless noted, no stated cut-off is given here; in the data, active means inhibition above about 50%; inactive means the rest.

SMILES	NALP1 inh	Rce1 inhib	PERK inhibitor	Yeast superoxide	V-ATPase pHluor	NLRP3 yeast inh	NALP3 confirm	Casp1 ASC ctr	NALP3 yeast rt
Cc1ccc(Nc2cc(C)nn2-c2nc(C)cc(C)n2)cc1	15	i	-2	86	-1	35	nt	nt	nt
O=C(Nc1cnc2ccccc2c1)c1ccco1	1	i	1	124	-3	52*	38	41	42
CNC(=O)/C(C#N)=C/c1ccc(OCCOc2ccccc2)cc1	15	i	nt	104	-3	56*	73*	58*	48
c1ccc2c(c1)Sc1cnccc1N2CC1CO1 (stereo unspecified)	nt	nt	nt	nt	-1	nt	nt	nt	nt
COc1cccc(F)c1C(C[N+](=O)[O-])c1c(N)n(C)c(=O)n(C)c1=O (stereo unspecified)	+	i	-1	129	0	64*	44	56*	33
COc1ccc2nc(N(CCN(C)C)C(=O)c3ccc4ccccc4c3)sc2c1	8	i	nt	110	2	21	nt	nt	nt
Cc1cc(O)c(C(C)C)cc1NC(=S)Nc1cc(C(C)C)c(O)cc1C	nt	nt	nt	nt	-5	nt	nt	nt	nt
CCN(CC)c1ccc(NC(=O)CSC(=O)c2ccccc2)cc1	nt	nt	nt	97	-5	56*	54*	57*	42
C[C@@H]1CN([C@H](C)CO)C(=O)CCCn2nncc2CO[C@H]1CN(C)C	nt	nt	nt	nt	-2	nt	nt	nt	nt
O=C(CCc1ccc(S(=O)(=O)NC2CCCCC2)cc1)Nc1ccccc1	9	i	-1	112	-1	21	nt	nt	nt
CSc1nnc(NC(=O)C2CCCCC2)s1	nt	nt	3	96	-1	55*	75*	58*	38
Cc1ccc(Cl)cc1NC(=O)c1cnn2c1NC(c1ccco1)CC2C(F)(F)F (stereo unspecified)	-2	i	-1	91	-4	58*	66*	72*	57*
C[C@H](NC(=O)c1cc2cc(Cl)ccc2n1C)C(=O)N1CCC(C(=O)O)CC1	2	i	nt	111	6	nt	nt	nt	nt
CN(Cc1ccccc1)C(=O)CCC1CCN(S(=O)(=O)N(C)C)CC1	4	i	nt	103	-4	5	nt	nt	nt
Cc1[nH]c2c(C)cccc2c1CCNC(=O)C1CCCCC1C(=O)OCC(F)(F)F (stereo unspecified)	6	i	0	97	5	72*	-7	nt	nt
CCn1c(C)csc1=NC(=O)c1ccccc1	-4	i	1	97	-1	53*	61*	48	44
Cc1onc(-c2ccccc2Cl)c1C(=O)N1C=CC(C(F)(F)Cl)=NCC1	-7	i	0	97	2	33	nt	nt	nt
CC(=O)Nc1ccc2c(c1)C(N1CC3CCC(CC3)C1)c1ccccc1-2 (stereo unspecified)	nt	nt	nt	nt	-1	nt	nt	nt	nt
COC(=O)c1ccc(Cn2cnc3c(Cl)ncnc32)cc1	nt	nt	nt	nt	1	nt	nt	nt	nt
Cc1ccc(C(=O)N2CC(=O)NC(=O)C2)cc1	8	nt	nt	94	3	51*	49*	8	10
Cc1c(C(=S)Nc2ccccc2)cnn1-c1ccccc1	18	i	1	105	-1	37	nt	nt	nt
O=C(Nc1nnc(-c2ccco2)s1)C1CCCCC1	27	i	0	98	5	58*	42	37	36
Cc1c(/C(Cc2ccccc2)=N/O)c2ccccc2n1C	22	i	0	88	6	56*	61*	51*	53*
Cc1ccccc1SC1CCN(C(=O)C2CCC(=O)N(C3CC3)C2)CC1 (stereo unspecified)	1	i	nt	118	0	14	nt	nt	nt
Cc1ccc(Nc2cc(C)nn2-c2nc(C)cc(=O)[nH]2)cc1	9	i	2	74	4	76*	81*	97*	93*
SMILES	NALP1 inh	Rce1 inhib	PERK inhibitor	Yeast superoxide	V-ATPase pHluor	NLRP3 yeast inh	NALP3 confirm	Casp1 ASC ctr	NALP3 yeast rt
O=C(COc1ccccc1)NCc1ccccc1	5	i	1	93	2	0	nt	nt	nt
O=C(Cc1ccc(-n2c(=O)[nH]c3ccccc3c2=O)cc1)N1CCN(c2ccccc2)CC1	54	i	-1	107	2	-1	nt	nt	nt
Cc1ccc(C(C[N+](=O)[O-])c2c(N)n(C)c(=O)n(C)c2=O)cc1 (stereo unspecified)	+	i	0	115	1	70*	64*	78*	53*
C[C@H](CO)N1C[C@H](C)[C@@H](CN(C)Cc2ccc(C(=O)O)cc2)Oc2ncc(Br)cc2C1=O	nt	nt	nt	nt	1	nt	nt	nt	nt
Cc1cc(C)c(S(=O)(=O)NCCc2ccncc2)c(C)c1	8	i	nt	86	8	7	nt	nt	nt
COc1cccc(C2c3cc4c(cc3OC(C)(N3CCCC3)C2C)OCO4)c1O (stereo unspecified)	nt	nt	nt	nt	-4	nt	nt	nt	nt
COc1ccc(N2c3ccccc3CN(Cc3ccccc3)[C@@H](C)[C@H]2Cc2cccnc2)cc1	nt	nt	nt	nt	0	nt	nt	nt	nt
COc1ccccc1NC(=O)COC(=O)Cn1c(C)csc1=O	nt	nt	nt	nt	2	nt	nt	nt	nt
Cc1cc(C)n2ncc(-c3cccc(Br)c3)c2n1	5	i	nt	85	0	51*	62*	31	24
CCCCNc1ncnc2c1cnn2-c1ccc(Cl)cc1	nt	i	1	85	1	14	nt	nt	nt
CCc1ccc(N=Nc2ccc(O)c3[nH]cnc23)cc1	nt	nt	nt	107	0	51*	43	24	34
COC(=O)c1ccccc1Oc1ccc(NC(=O)c2ccco2)cc1	12	i	nt	104	2	51*	68*	49	35
CCOc1nc(S(=O)(=O)c2ccc(C)cc2)c(Cl)s1	-19	i	0	108	0	-107	-12	nt	nt
FC(F)c1nc2ccccc2[nH]1	8	i	0	120	-1	-1	nt	nt	nt
CCOc1ccc(CN(C)C(=O)c2cccc(S(=O)(=O)Nc3ccccc3OC)c2)cc1OC	nt	nt	nt	nt	0	nt	nt	nt	nt
O=C(Nc1cccc(Cl)c1N1CCCC1)c1ccc([N+](=O)[O-])o1	6	i	1	105	1	12	nt	nt	nt
CC(=C/c1ccccc1)/C=N/NC(=O)c1cccs1	-8	i	-1	93	-1	56*	24	nt	nt

High-throughput results (PubChem)
